Results reported in PubChem BioAssay (Tox21).
Inconclusive results are not listed. Where a call stands in place of a potency, no number is given. Values without a mark were called inactive. The source made the active and inactive calls. The call rests on the fitted dose curve; in most records, active means well fitted cell-killing curve with a large enough effect in the repeat runs; inconclusive means weak or mixed curves, or effect the other way; inactive means flat fitted curve, though single readings scatter.

Assays:
[1] = cAMP Responsive Elements (CRE) small molecule antagonists, cell-based qHTS assay: qHTS cell viability counter screen (AID 2060913); conditions: CRE-bla HEK293T viability, CellTiter-Glo luminescence, 5 h; series mostly up to 92.4 µM; further: nearly all actives have a fitted effect of over 40% in size
Method in brief: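 Cytotoxicity counter screen multiplexed with the CRE-bla antagonist read: HEK293T cells in DMEM with dialyzed FBS and 25 mM HEPES were treated 3 hrs under 0.25 uM final NKH477, then viability measured by CellTiter-Glo luminescence.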

[2] = cAMP Responsive Elements (CRE) small molecule agonists, cell-based qHTS assay: qHTS cell viability counter screen (AID 2060914); conditions: CRE-bla HEK293T viability, CellTiter-Glo luminescence, 5 h; series mostly up to 92.4 µM;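 further: viability read after 3 h of compound exposure; nearly all actives have a fitted effect of over 50% in size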
Method in brief: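 HEK 293T CRE-bla; DMEM + 10% dialyzed FBS, 25 mM HEPES; 18 h pre-incubation; compound 3 h, 37 °C/5% CO2; CellTiter-Glo added after reporter read; luminescence after 30 min RT.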
Potency means the concentration at half of the fitted maximal effect.

SMILES	Potency [1]	Potency [2]	viability change, negative = cytotoxic [1]	activity change, negative = cytotoxicity [2]
C[Si](O[Si](C)(C)C)O[Si](C)(C)C	inactive	inactive		
CCOCCn1c(N2CCCN(C)CC2)nc2ccccc21	inactive	inactive		
CC(C)NCC(O)COc1cccc2[nH]ccc12 (stereo not given)	inactive	inactive		
CC1CCCC1	inactive	inactive		
NS(=O)(=O)c1cc2c(cc1Cl)NC=NS2(=O)=O	inactive	inactive		
Cc1occc1C(=O)Nc1ccc(C(=O)N2CCC(F)(F)/C(=C\C(=O)N3CCC(N4CCCCC4)CC3)c3ccccc32)cc1	inactive	inactive		
C[C@@H]1CN(CCCn2c3ccccc3c3ccccc32)C[C@H](C)N1	inactive	inactive		
CC(C)C(=O)O	inactive	inactive		
CC(C)=CCC/C(C)=C/CC/C(C)=C/CO	inactive	inactive		
CCOC(=O)[C@H](CCc1ccccc1)N[C@@H](C)C(=O)N(CC(=O)O)C1Cc2ccccc2C1	inactive	inactive		
CCSC(=O)N(CC(C)C)CC(C)C	inactive	inactive		
CCN(CC)CC	inactive	inactive		
CN(C)CCOCCN(C)CCO	inactive	inactive		
CCCCCCCCCC(=O)O	inactive	inactive		
C[C@@H]1O[C@@H](OC[C@H]2O[C@@H](Oc3c(-c4ccc(O)c(O)c4)oc4cc(O)cc(O)c4c3=O)[C@H](O)[C@@H](O)[C@@H]2O)[C@H](O)[C@H](O)[C@H]1O	inactive	inactive		
Cc1cc(C(=C2C=CC(=Nc3ccc(S(=O)(=O)O)cc3S(=O)(=O)O)C=C2)c2ccc(Nc3ccc(S(=O)(=O)O)cc3)cc2)ccc1N	inactive	inactive		
CC(C)COCC(CN(Cc1ccccc1)c1ccccc1)N1CCCC1 (stereo not given)	29.8 µM (active)	inactive		
c1cc(C(c2ccc(OCC3CO3)cc2)C(c2ccc(OCC3CO3)cc2)c2ccc(OCC3CO3)cc2)ccc1OCC1CO1 (stereo not given)	inactive	inactive		
c1ccc(OCCOc2ccccc2)cc1	inactive	inactive		
Nc1ccc(C(=O)O)c(O)c1	inactive	inactive		
Cc1c(N)c(=O)n(-c2ccccc2)n1C	inactive	inactive		
CCOc1ccccc1OCCN[C@H](C)Cc1ccc(OC)c(S(N)(=O)=O)c1	inactive	inactive		

SMILES	Potency [1]	Potency [2]	viability change, negative = cytotoxic [1]	activity change, negative = cytotoxicity [2]
CC(C)CCCC(C)N (stereo not given)	inactive	inactive		
COc1ccc(C(=O)CC(=O)c2ccc(C(C)(C)C)cc2)cc1	inactive	inactive		
Cc1cc(C(C#N)c2ccc(Cl)cc2)c(Cl)cc1NC(=O)c1cc(I)cc(I)c1O (stereo not given)	inactive	inactive		
C=CC(=O)NCOCC(C)C	inactive	inactive		
CN(C)CC[C@@H](c1ccc(Br)cc1)c1ccccn1	inactive	inactive		
CN(C)CCOC(C)(c1ccccc1)c1ccccn1 (stereo not given)	inactive	inactive		
CCCCCCCCCCOS(=O)(=O)O	inactive	inactive		
CC(C)C(C)C	inactive	inactive		
O=P(OC(CCl)CCl)(OC(CCl)CCl)OC(CCl)CCl	inactive	inactive		
Cc1c(Cl)cccc1Nc1ccccc1C(=O)O	inactive	inactive		
CCOC(=S)SSC(=S)OCC	inactive	inactive		
C[C@H](CN1CCCC1)C(=O)c1ccc(C(F)(F)F)cc1	inactive	inactive		
CC(=O)OCC(CCn1cnc2cnc(N)nc21)COC(C)=O	inactive	inactive		
Cc1cc(C(C)(C)C)c(O)c(C(C)(C)C)c1	inactive	inactive		
CNC(=O)CN(CCN(CCN(CC(=O)[O-])CC(=O)NC)CC(=O)[O-])CC(=O)[O-].O.[Gd+3]	inactive	inactive		
CCOC(=O)c1ccc(I)cc1	inactive	inactive		
CN(C)[C@@H]1C(=O)C(C(N)=O)=C(O)[C@@]2(O)C(=O)C3=C(O)c4c(O)cccc4C[C@H]3C[C@@H]12	inactive	inactive		
CC(C)(C)OCC1CO1 (stereo not given)	inactive	inactive		
Cc1ccc(C#N)cc1	inactive	inactive		
O=C(O)/C=C/c1ccccc1	inactive	inactive		
Cc1cccc(C)c1	inactive	inactive		
O=C(O)c1ccc(-n2nc(-c3ccccc3O)nc2-c2ccccc2O)cc1	inactive	inactive		

SMILES	Potency [1]	Potency [2]	viability change, negative = cytotoxic [1]	activity change, negative = cytotoxicity [2]
CCC1(C)C(=O)N(Cl)C(=O)N1Cl (stereo not given)	inactive	inactive		
CC(=O)CCC=C(C)C	inactive	inactive		
CC(=O)OC(C)(C)Cc1ccccc1	inactive	inactive		
C#CCN(C)CCCOc1ccc(Cl)cc1Cl	inactive	inactive		
NC(Cc1ccc(Cl)cc1)C(=O)O (stereo not given)			9.93% [at 0.349 µM]	-0.576% [at 0.349 µM]
c1ccc2n[nH]nc2c1	inactive	inactive		
NC(=Nc1ccccc1)Nc1ccccc1	inactive	inactive		
NCCCC[C@H](N[C@@H](CCc1ccccc1)C(=O)O)C(=O)N1CCC[C@H]1C(=O)O	inactive	inactive		
CC(=O)O[C@]1(C(C)=O)CC[C@H]2[C@@H]3C=C(Cl)C4=CC(=O)[C@@H]5C[C@@H]5[C@]4(C)[C@H]3CC[C@@]21C	inactive	inactive		
Cc1c(C)c2c(c(C)c1O)CC[C@@](C)(CCC[C@H](C)CCC[C@H](C)CCCC(C)C)O2	inactive	inactive		
CCCc1nn(C)c2c(=O)[nH]c(-c3cc(S(=O)(=O)N4CCN(C)CC4)ccc3OCC)nc12	inactive	inactive		
Cc1nc2sccn2c(=O)c1CCN1CCC(=C(c2ccc(F)cc2)c2ccc(F)cc2)CC1	inactive	inactive		
CC(C)(C)C1CCC(O)CC1 (stereo not given)	inactive	inactive		
c1ccc2sc(SN3CCOCC3)nc2c1	inactive	inactive		
NNS(=O)(=O)c1ccc(Oc2ccc(S(=O)(=O)NN)cc2)cc1	inactive	inactive		
Cc1cccc(C(=O)O)c1O	inactive	inactive		
SCCc1cnccn1	inactive	inactive		
CC1(C)OC[C@@H]2O[C@@]3(C(=O)O)OC(C)(C)O[C@H]3[C@@H]2O1	inactive	inactive		
CC(O)CN (stereo not given)	inactive	inactive		
CC(C)OC(=O)COc1ccc(Cl)cc1Cl	inactive	inactive		
Oc1cc(O)c(Cl)cc1Cl	inactive	inactive		
CCCCC	inactive	inactive		

SMILES	Potency [1]	Potency [2]	viability change, negative = cytotoxic [1]	activity change, negative = cytotoxicity [2]
CCCCCCCCCCCCCC(=O)OC(C)C	inactive	inactive		
OCCCS	inactive	inactive		
Nc1nc2c(ncn2COCCO)c(=O)[nH]1	inactive	inactive		
C=C(C)C(=O)OCCCCCCCC(C)C	inactive	inactive		
COC(=O)c1ccccc1C	inactive	inactive		
Nc1ccc(C(=O)O)cc1	inactive	inactive		
COCCOCCOCCO	inactive	inactive		
NC(N)=NC(=O)c1nc(Cl)c(N)nc1N	inactive	inactive		
CCCCC(CC)CN=C(N)NC(N)=NCCCCCCN=C(N)NC(N)=NCC(CC)CCCC (stereo not given)	21.1 µM (active)	16.8 µM (active)		
CCC(C)(CCC(C)C)C(=O)[O][Sn]([CH3])([CH3])[O]C(=O)C(C)(CC)CCC(C)C (stereo not given)	inactive	inactive		
COc1ccccc1[N+](=O)[O-]	inactive	inactive		
CC1=NN(c2ccc(S(=O)(=O)O)cc2)C(=O)C1N=Nc1ccccc1 (stereo not given)	inactive	inactive		
CC(C)Cc1ccc(C(C)C(=O)OCc2ccccn2)cc1 (stereo not given)	inactive	inactive		
CC(C)(C)Cl	inactive	inactive		
Nc1ccc(S(=O)(=O)NC(=O)c2ccccc2)cc1	inactive	inactive		
OCC1CC=CCC1 (stereo not given)	inactive	inactive		
CCCOc1sc(C(=O)N2CCC(c3cc(CN)ccc3F)CC2)c(C)c1Br	56 µM (active)	inactive		
CCOc1ccc2c(c1)C(C)CC(C)(C)N2 (stereo not given)	inactive	inactive		
C=CC(=O)OCCCCCCCC	inactive	inactive		
CC(C)CCC(=O)CCC(C)C	inactive	inactive		
CS(=O)(=O)OCCCCOS(C)(=O)=O	inactive	inactive		
NC(=O)Nc1ccc(Cl)cc1	inactive	inactive		

SMILES	Potency [1]	Potency [2]	viability change, negative = cytotoxic [1]	activity change, negative = cytotoxicity [2]
O=S(=O)(O)C(F)(F)F	inactive	inactive		
CCCCCCCCCC(=O)OCC	inactive	inactive		
CO[C@H]1C=CO[C@@]2(C)Oc3c(C)c(O)c4c(O)c(c5c(c4c3C2=O)=NC2(CCN(CC(C)C)CC2)N=5)NC(=O)/C(C)=C\C=C/[C@H](C)[C@H](O)[C@@H](C)[C@@H](O)[C@@H](C)[C@H](OC(C)=O)[C@@H]1C	inactive	inactive		
O=C(O)c1cn(C2CC2)c2cc(N3CCNCC3)c(F)cc2c1=O	inactive	inactive		
O=C(O)CCCCCCCCCCCBr	inactive	inactive		
Nc1cc(S(=O)(=O)O)ccc1O	inactive	inactive		
COC(C)(C)OC	inactive	inactive		
C[Si](C)(C)O[Si](C)(C)C	inactive	inactive		
C[Si](Cl)(c1ccccc1)c1ccccc1	inactive	inactive		
COc1ccc(C2C(=O)c3ccccc3C2=O)cc1	inactive	inactive		
COc1ccccc1Oc1c(NS(=O)(=O)c2ccc(C(C)(C)C)cc2)nc(-c2ncccn2)nc1OCCO	inactive	inactive		
CN(c1nccc(=O)[nH]1)C1CCN(c2nc3ccccc3n2Cc2ccc(F)cc2)CC1	inactive	inactive		
COc1ccc(/C=C/S(=O)(=O)NC(=O)c2ccc(C)cc2Cl)cc1	inactive	inactive		
C=CCOC(=O)COCCC(C)C	inactive	inactive		
CCOC(=O)Oc1ccc(CCNC(=O)[C@H](CCSC)NC(C)=O)cc1OC(=O)OCC	inactive	inactive		
Oc1ccc(Cc2ccccc2)cc1	inactive	inactive		
CCCCCC(=O)O[C@]1(C(C)=O)CC[C@H]2[C@@H]3CCC4=CC(=O)CC[C@]4(C)[C@H]3CC[C@@]21C	inactive	inactive		
O=CNc1ccccc1	inactive	inactive		
CCCCCCCC/C=C\CCCCCCCC(N)=O	inactive	inactive		
CC(C)(C)c1ccc(OC(=O)c2ccccc2O)cc1	inactive	inactive		
Cc1ccc(C(=O)c2ccccc2)cc1	inactive	inactive		
CCCCCCCCCC[N+](C)(C)[O-]	inactive	inactive		
